p53 reactivator: restores transcriptional activity of mutant p53; Potency, µM (highest dose often 92.2 µM), without a hit: at the highest dose activity change, positive = activation, hits mostly activators; H1299 p53-A138V BP100-luciferase reporter, luminescence, 24 h; actives 0.063% (n = 320,000); further: % of control where 0% means no effect; nearly all actives have a fitted effect of over 45% in size
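H1299 (p53-null), stable ts p53-A138V + BP100-Luc; 1000 cells/well, Opti-MEM/10% FBS; cpd 4 pt, 1:5; 24 h, 37 deg C, 5% CO2; detection reagent 10 min RT; luminescence.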
Integrin act MD: integrin-mediated muscular dystrophy alleviation activation. actives 0.064% (n = 350,000). AID 624291. alpha7betagal myoblasts, beta-gal FDG fluorescence, 48 h. Potency, µM (top dose mostly 38.3 µM), for the others: at the highest dose activation, hits mostly activators;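 further: 100% = response of the positive control SU9516; nearly all actives have a fitted effect of over 60% in size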
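Alpha7betagal+/- myoblasts (passage 13) were plated 16-24 hr, then exposed to compounds (1:260 dilution of DMSO stock) for 48 hours at 37C. After MPER lysis, β-galactosidase reporter activity was read as FDG fluorescence (ex 480/em 540) after 30 minutes.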
ClpP mod: qHTS Assay for Activators of ClpP; ATP-dependent Clp protease proteolytic subunit (Bacillus subtilis (strain 168)), P80244; purified B. subtilis ClpP, FRET peptide cleavage, 20 min; Potency, µM (highest dose often 57.5 µM), for the others: at the top dose activity change, negative = active; actives 1.9% (n = 340,000); AID 651965, 2013; active means well fitted falling curve with a large enough effect; inconclusive means small, poorly fitted or top-dose-only effect; inactive means no such curve, though single readings can be large or run the other way; further: the source files actives as falling curves though it sought activators and does not explain the sign; nearly all actives have a fitted effect of over 65% in size
Target sequence (P80244 whole entry, looked up): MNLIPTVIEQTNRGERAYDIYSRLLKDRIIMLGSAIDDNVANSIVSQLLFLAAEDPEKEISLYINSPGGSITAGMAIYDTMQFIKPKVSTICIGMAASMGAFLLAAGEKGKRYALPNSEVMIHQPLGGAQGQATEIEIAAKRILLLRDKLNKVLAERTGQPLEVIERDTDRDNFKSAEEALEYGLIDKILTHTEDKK
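Buffer: 100 mM Tris/HCl pH8, 100 mM KCl, 0.05% low protease BSA, 2.5% glycerol, 0.01% Tween-20. ClpP 10 microg/mL final; 20 min RT; delta FRET normalized to ADEP and DMSO controls.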
Mm-Cpn inhibitor: blocks the Methanococcus maripaludis chaperonin Mm-Cpn; purified Mm-Cpn ATPase, ADP Transcreener TR-FRET; Potency, µM (top dose mostly 76.9 µM), for the others: top-dose activity, negative = inhibition, hits mostly inhibitors; actives 0.031% (n = 330,000); AID 504842; further: on the % scale 0 is the no-effect control and ±100 the full control effect; nearly all actives have a fitted effect of over 80% in size
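25 nM Mm-CPN + cpd, 10 min 37°C; + 10 uM ATP, 30 min 37°C; buffer 30 mM Tris pH 7.4, 100 mM KCl, 5 mM MgCl2, 1 mM DTT; Transcreener ADP HTRF detection 30 min RT.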
USP2a block: USP2a (human) protease inhibition; actives 0.01% (n = 330,000); Potency, µM (top dose mostly 38.3 µM), for inactives: at the highest dose activity change, negative = inhibition, most hits filed as inhibitors; USP2 core, Ub-CHOP2 coupled fluorogenic reporter, 485/531; O75604;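 further: plate controls were DMSO wells for no effect and full inhibition by NEM control for full effect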
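USP2 core (10nM final) preincubated 30min RT with compound in 20mM Tris-HCl pH 8.0, 2mM CaCl2, 2mM beta-mercaptoethanol, 0.05% CHAPS; 25nM Ub-CHOP2 plus 25nM reporter substrate added, fluorescence (Ex485/Em531) read after 60min.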
Eya2 phos inh: inhibitors of human Eya2 phosphatase activity | Potency, µM (titrated, usually from 76.9 µM), without a hit: top-dose activity, negative = inhibition, actives largely listed as inhibitors | actives 0.006% (n = 330,000) | recombinant Eya2, OMFP fluorescence dephosphorylation (OMFP is methylfluorescein phosphate); further: on the % scale 0 is the no-effect control and ±100 the full control effect
Target sequence (O00167 whole entry, looked up): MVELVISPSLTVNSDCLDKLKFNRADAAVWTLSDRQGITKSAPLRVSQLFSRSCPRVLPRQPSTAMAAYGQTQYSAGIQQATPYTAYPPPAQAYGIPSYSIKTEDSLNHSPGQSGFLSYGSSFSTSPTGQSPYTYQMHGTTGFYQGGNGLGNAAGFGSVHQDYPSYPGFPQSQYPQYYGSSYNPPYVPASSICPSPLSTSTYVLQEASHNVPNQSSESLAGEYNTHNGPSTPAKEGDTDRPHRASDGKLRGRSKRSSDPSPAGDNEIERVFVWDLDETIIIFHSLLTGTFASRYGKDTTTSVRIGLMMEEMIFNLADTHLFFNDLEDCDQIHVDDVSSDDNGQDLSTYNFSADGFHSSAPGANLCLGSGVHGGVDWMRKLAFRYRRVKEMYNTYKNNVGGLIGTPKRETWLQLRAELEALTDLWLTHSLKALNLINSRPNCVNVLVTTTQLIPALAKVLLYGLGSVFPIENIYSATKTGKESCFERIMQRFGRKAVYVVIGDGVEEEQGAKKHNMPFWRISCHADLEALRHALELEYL
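Eya2 (0.2 uM) preincubated 10 min at ambient with compound, then OMFP substrate added at 50 uM; 10 min reaction in 50 mM HEPES pH 7.5, 50 mM NaCl, 5 uM MgCl2, 0.05% BSA, 1 mM DTT. Fluorescence read at Ex 485/Em 525 nm.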
Numbers without * were called inactive; ? = inconclusive; nt = no result given; [ ] = dose if it differs, or a comment. Shown is part of a subset that was picked to be rich in hits. Unless noted, the call rests on the fitted dose curve; in most records, active means well fitted curve in the direction sought with a large enough effect; inconclusive means small, poorly fitted or top-dose-only effect, or another doubt; inactive means no such curve, though single readings can be large; an effect the other way counts as inactive or inconclusive. Potency means the concentration at half of the fitted maximal effect.

SMILES	p53 reactivator	Integrin act MD	ClpP mod	Mm-Cpn inhibitor	USP2a block	Eya2 phos inh
CN(C)c1ccc(N/C=C/C(=O)C(C)(C)C)cc1	?	-50%	-3%	22µM*	0%	13%
CC(=O)N1CCC2(CC1)CC(=O)c1cc(OCC(=O)NCc3ccco3)ccc1O2	1%	-9%	11µM*	1%	0%	-7%
Cc1cccc(CCN=c2c([N+](=O)[O-])nn(-c3ccccc3)n2O)c1	?	27%	-5%	1%	0%	-6%
CCOc1ccc(-c2nc(CSCC(=O)NCCN3CCOCC3)c(C)o2)cc1	-6%	-8%	32µM*	-1%	0%	18%
COc1ccc(CNC(=O)Cn2c(SCC(=O)Nc3ccc(C)c(C)c3)nc3ccccc32)cc1	nt	nt	-2%	nt	nt	nt
CCCS(=O)(=O)c1ncc(Cl)c(C(=O)N2CCN(c3ccc(OC)cc3)CC2)n1	nt	nt	0%	nt	nt	nt
Cc1noc2ncnc(Oc3cc(Cl)ccc3Cl)c12	?	13%	-2%	2%	7%	-4%
Cc1cc(Br)ccc1NC(=O)c1cc2c(s1)-c1ccccc1SC2	nt	nt	14µM*	nt	nt	nt
CN(C)c1cccc(NC(=O)c2cccc3c(-c4ccc(F)c(F)c4)coc23)c1	nt	nt	22µM*	nt	nt	nt
Cn1c(=O)c(C(=O)Nc2ncccc2O)c(O)c2ccccc21	15%	29%	-1%	-2%	?	56µM*
Cc1ccc(NC(=O)CNC(=O)CN2C(=O)c3ccccc3C2=O)cc1	nt	nt	2%	nt	nt	nt
CC(C)Cc1nc(N2CCN(C(=O)c3ccco3)CC2)c(C#N)c2c1CCC2	4%	-19%	?	-3%	-14%	-5%
O=C(NCc1ccccc1)C12CC3CC(CC(Cl)(C3)C1)C2	3%	-1%	32µM*	0%	1%	0%
COc1ccc(/C=C2\SC(=Nc3ccccc3OC)NC2=O)cc1	-92%	?	1%	-2%	-6%	4%
OC(c1ccccc1)c1nc2ccccc2[nH]1 (centres undefined)	nt	-22%	16µM*	2%	-1%	-6%
CCOc1ccc(CNC(=O)c2ccc3c(c2)c(C)c(C)n3Cc2ccc(Cl)cc2)cc1	nt	nt	16µM*	nt	nt	nt
Cc1ccc(-c2cc(C(=O)Nc3cc(C)on3)c3ccccc3n2)cc1	7%	?	35µM*	?	5%	-4%
O=c1[nH]c2ccccc2nc1NCCN1CCOCC1	-9%	10%	32µM*	1%	1%	3%
CC(Oc1ccccc1)C(=O)N[C@@H]1C(=O)N2C(C(=O)O)C(C)(C)S[C@H]12 (some centres undefined)	nt	nt	0%	nt	nt	nt
COc1cc(OC)c(N(C)C(=O)c2nn(C)c3c2CSc2ccccc2-3)cc1Cl	nt	nt	-2%	nt	nt	nt
Cc1cccc(CNC(=O)Cn2ccc3cc(S(=O)(=O)N4CCC(C)CC4)ccc32)c1	nt	nt	-23%	nt	nt	nt
O=C(Cn1c(=O)n(Cc2nc(-c3ccccc3)no2)c(=O)c2cc3c(cc21)OCO3)Nc1ccccc1	nt	nt	18µM*	nt	nt	nt
O=C(CN1C(=O)CC(c2ccc(F)cc2)=Nc2ccccc21)NCc1ccccc1Cl	nt	nt	0%	nt	nt	nt
N#Cc1nc(N)nc(N2CCCCC2)n1	nt	nt	-1%	nt	nt	nt
O=C(Nc1ccccn1)c1ccc2ccccc2n1	45µM*	-24%	3%	0%	0%	7%
SMILES	p53 reactivator	Integrin act MD	ClpP mod	Mm-Cpn inhibitor	USP2a block	Eya2 phos inh
COCCn1c(NC(=S)NC(=O)C2CC2)cc(=O)[nH]c1=O	-2%	-4%	0%	0%	1%	-22%
O=C(N/N=C/c1ccco1)c1cccc(N2CCCC2=O)c1	?	26%	28µM*	0%	-2%	4%
CC(C)CC(=O)N(Cc1ccccc1)S(=O)(=O)c1ccc2c(c1)oc(=O)n2C	nt	nt	0%	nt	nt	nt
CCOc1ccccc1Nc1nnc(-c2cc3cc(Cl)ccc3oc2=O)s1	nt	nt	1%	nt	nt	nt
CCc1ccc(/C=C2\Oc3ccc(C(=O)OC)cc3C2=O)cc1	1%	-23%	-9%	3%	-4%	0%
CCOC(=O)c1ccc(NC(=O)N2CCN(CCc3ccccc3)CC2)cc1	?	3%[7.66 µM]	-3%	1%	1%	0%
NC(=O)c1c(NC(=O)COC(=O)c2ccc(S(=O)(=O)Nc3ccccc3)cc2)sc2c1CCCC2	-4%	21%	20µM*	-6%	2%	1%
CCOC(=O)CSc1nc2sc3c(c2c(=O)n1C1CCCCC1)CCN(C)C3	-7%	0%	28µM*	-20%	-2%	-1%
Cc1nnc(NC(=O)CSc2nnc(CCNC(=O)c3ccccc3F)n2C)s1	5%	11µM*	nt	-2%	1%	14%
Cc1cccc(C(=O)Nc2cccc(OCc3cc(=O)n4c(C)csc4n3)c2)c1	nt	nt	-5%	nt	nt	nt
Cc1c(C#N)c(=O)oc2ccc3ccccc3c12	0%	-7%	7.9µM*	-18%	5%	4%
CCOC(=O)Cn1c(-c2ccccn2)nc2ccccc21	-1%	2%	28µM*	-3%	1%	-6%
Cc1nc2cc(NC(=O)N3CCN(c4ccccn4)CC3)ccc2o1	nt	-6%	25µM*	nt	nt	nt
Cc1ccccc1NC(=O)N1CCCC(c2nc(-c3ccc(C(C)C)cc3)no2)C1 (centres undefined)	45µM*	-46%	0%	1%	3%	-15%
COc1ccc(-c2cc(C(F)(F)F)nc(SCCC(=O)N3CCOCC3)n2)cc1	0%	-7%	25µM*	0%	3%	-8%
CC1=C(C(=O)Nc2ccc(Cl)cc2)C(c2cccs2)n2nc(SCc3cccc(C)c3)nc2N1 (centres undefined)	nt	nt	-5%	nt	nt	nt
CC(C)Oc1cccc(-c2cc(C(=O)NN3CCOCC3)c3ccccc3n2)c1	-19%	?	-3%	0%	2%	-4%
Cc1occc1C(=O)NN=C1C2CC3CC(C2)CC1C3	13µM*	?	-3%	-3%	-2%	-18%
COc1ccc(/C=C/c2nc3cc(-c4ccccc4)ccc3o2)cc1O	-15%	-13%	13µM*	-6%	-3%	5%
CC1(C)CC(=O)C2=C(C1)NC(Nc1nc3ccccc3o1)=NC2c1cccc(O)c1 (centres undefined)	nt	nt	-16%	nt	nt	nt
